This note sets out measurements from PubChem BioAssay.

Experiment [1] has as its system PRMT1 (protein arginine N-methyltransferase 1). Put plainly: PRMT1 binders on small-molecule microarrays, primary screen, biochemical, small-molecule microarray, 635 nm fluorescence (AID 1088).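 Further: binding of Prmt1 protein to compounds spotted on small-molecule microarray slides.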 Conditions: small-molecule microarray binding, higher = more signal.
Experiment [2] is described as follows: yeast growth modulation, basal conditions, primary screen, YJM789 clinical isolate, OD600, 24 h (AID 1089).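 Further: growth of clinical yeast isolate S. cerevisiae YJM 789 seeded 1000 cells per well; test concentration not given here.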 Conditions: S. cerevisiae YJM789 growth, higher = more signal, called active from +8 up or from −8 down.
Experiment [3] can be described thus: fission yeast growth modulation, primary screen, strain 972, OD600, 24 h, no modulator (AID 1090).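 Further: basal condition with compound alone and no growth modifier present; test concentration not given here.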 The following applies: S. pombe 972 growth, higher = more signal, called active from +8 up or from −8 down.
Experiment [4] in a line: S. cerevisiae growth modulation with rapamycin, primary screen, strain BY4716, OD600, 96 h (AID 1091). Further: test concentration not given here. The following applies: higher = more signal, called active from +8 up or from −8 down.
For experiment [5], the target named is Torsin-1A-interacting protein 2 (Homo sapiens) (UniProt Q8NFQ8). Put plainly: LULL1 binders on small-molecule microarray, primary screen, cell lysate, human LULL1 lysate, 635/667 nm fluorescence (AID 1092).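 Further: probe is lysate of COS7 cells overexpressing human LULL1; score merges per-feature 667 nm fluorescence with signal-to-noise.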 The following applies: hLULL1 lysate binding, 635 nm fluorescence, higher = more signal.
Torsin-1A-interacting protein 2 (Homo sapiens), sequence (Q8NFQ8 whole entry, looked up): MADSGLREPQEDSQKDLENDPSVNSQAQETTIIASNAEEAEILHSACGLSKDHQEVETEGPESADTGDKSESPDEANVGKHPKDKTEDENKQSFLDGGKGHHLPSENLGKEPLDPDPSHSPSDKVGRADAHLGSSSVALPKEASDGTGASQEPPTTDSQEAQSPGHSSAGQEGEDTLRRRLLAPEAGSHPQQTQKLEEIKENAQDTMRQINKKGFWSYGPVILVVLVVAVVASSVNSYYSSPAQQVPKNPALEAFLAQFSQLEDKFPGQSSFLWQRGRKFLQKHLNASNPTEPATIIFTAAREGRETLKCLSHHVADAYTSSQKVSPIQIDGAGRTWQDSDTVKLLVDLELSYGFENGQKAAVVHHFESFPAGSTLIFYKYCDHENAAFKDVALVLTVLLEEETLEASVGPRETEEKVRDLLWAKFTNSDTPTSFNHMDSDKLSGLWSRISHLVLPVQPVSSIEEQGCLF
A short description of experiment [6]: E. coli growth modulation, two-sided OD650, primary screen, E. coli filamentation project, strain DRC41, 24 h (AID 1093).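 Further: MC1000 strain lacking acrAB efflux and sulA so SOS filamentation is blocked; test concentration not given here.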 Conditions: OD650, 24 h, higher = more signal, called active from +8 up or from −8 down.
Experiment [7] is described as follows: small-molecule microarray binders of probe aLefty2, primary screen, biochemical, biotinylated probe, 635/667 nm fluorescence (AID 1094).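 Further: score merges spot fluorescence near 667 nm with spot signal-to-noise ratio.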 The following applies: higher = more signal.
For experiment [8], the system named is Noggin (protein binding on small-molecule microarray). Put plainly: Noggin binders on small-molecule microarray, primary screen, biochemical, 635/667 nm fluorescence (AID 1095).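 Further: score merges 667 nm feature fluorescence with signal to noise over triplicate slides.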 Conditions: 635 nm fluorescence, higher = more signal.
Experiment [9] has as its target Neurogenic locus notch homolog protein 3 (Homo sapiens) (UniProt Q9UM47). Put plainly: NOTCH3 binders on small-molecule microarray, primary screen, biochemical, 635/667 nm fluorescence (AID 1096). The following applies: NOTCH3 binding, 635 nm fluorescence, higher = more signal.
Experiment [10] in a line: small-molecule microarray binders of probe aEGFR, primary screen, biochemical, biotinylated probe, 635/667 nm fluorescence (AID 1097).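 Further: probe is a biotinylated anti-EGFR antibody binding compounds printed on slides; score combines fluorescence near 667 nm and signal to noise of each spot.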 The following applies: higher = more signal.
The test system of experiment [11] is Plasmodium falciparum Sir2 (PF13_0152, Sir2A). The experiment in a line: pfSir2 binders on small-molecule microarrays, primary screen, biochemical, small-molecule microarray, 635 nm fluorescence (AID 1098).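 Further: score merges spot fluorescence intensity with its signal-to-noise ratio.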 The following applies: small-molecule microarray binding, fluorescence 635 nm; higher = more signal.
The nature of experiment [12]: small-molecule microarray binders of probe aDKK1, primary screen, biochemical, biotinylated probe, 635/667 nm fluorescence (AID 1099).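 Further: score merges 667nm spot fluorescence with signal to noise across triplicate slides; reference of the scale not given here.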 The following applies: higher = more signal.
The nature of experiment [13]: small-molecule microarray binders of probe aCHRDL2, primary screen, biochemical, biotinylated probe, 635/667 nm fluorescence (AID 1100). Conditions: higher = more signal.
Experiment [14] is described as follows: splicing luciferase reporter signal modulators, primary screen, spliceosome inhibition project, cell-based, HEK293, splice +/- reporter (AID 1101).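 Further: HEK293 cells carrying a splicing-competent luciferase reporter gene; test concentration not given here.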 Conditions: luminescence, 24 h, higher = more signal, called active from +8 up or from −8 down. Background: A reporter such as luciferase makes a cellular process visible.
For experiment [15], the target named is Fibroblast growth factor 10 (Homo sapiens) (UniProt O15520). Put plainly: FGF10 binders on small-molecule microarrays, primary screen, biochemical, small-molecule microarray, 635 nm fluorescence (AID 1102). The following applies: FGF10 binding, fluorescence 635 nm, higher = more signal.
Fibroblast growth factor 10 (Homo sapiens), sequence (O15520 whole entry, looked up): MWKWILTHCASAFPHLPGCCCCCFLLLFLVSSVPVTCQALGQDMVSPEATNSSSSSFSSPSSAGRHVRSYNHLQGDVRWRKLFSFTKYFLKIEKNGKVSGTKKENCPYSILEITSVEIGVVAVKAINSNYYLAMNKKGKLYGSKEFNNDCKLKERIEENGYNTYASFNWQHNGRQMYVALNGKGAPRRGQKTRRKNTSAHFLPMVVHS
Experiment [16] deals with glycogen synthase kinase-3 (GSK3A per assay name; protocol says GSK3B). Put plainly: GSK3 binders on small-molecule microarrays, primary screen, biochemical, small-molecule microarray, 635 nm fluorescence, GSK3A (AID 1103). Further: the record names both GSK3A and GSK3B. Conditions: small-molecule microarray binding, fluorescence 635 nm; higher = more signal.
For experiment [17], the target named is Epidermal growth factor receptor (Homo sapiens) (UniProt P00533). Put plainly: EGFR binders on small-molecule microarrays, primary screen, biochemical, small-molecule microarray, 635 nm fluorescence (AID 1104).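 Further: score merges 667 nm emission intensity with spot signal to noise over triplicate slides.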 The following applies: EGFR binding, higher = more signal.
Epidermal growth factor receptor (Homo sapiens), sequence (P00533 whole entry, looked up): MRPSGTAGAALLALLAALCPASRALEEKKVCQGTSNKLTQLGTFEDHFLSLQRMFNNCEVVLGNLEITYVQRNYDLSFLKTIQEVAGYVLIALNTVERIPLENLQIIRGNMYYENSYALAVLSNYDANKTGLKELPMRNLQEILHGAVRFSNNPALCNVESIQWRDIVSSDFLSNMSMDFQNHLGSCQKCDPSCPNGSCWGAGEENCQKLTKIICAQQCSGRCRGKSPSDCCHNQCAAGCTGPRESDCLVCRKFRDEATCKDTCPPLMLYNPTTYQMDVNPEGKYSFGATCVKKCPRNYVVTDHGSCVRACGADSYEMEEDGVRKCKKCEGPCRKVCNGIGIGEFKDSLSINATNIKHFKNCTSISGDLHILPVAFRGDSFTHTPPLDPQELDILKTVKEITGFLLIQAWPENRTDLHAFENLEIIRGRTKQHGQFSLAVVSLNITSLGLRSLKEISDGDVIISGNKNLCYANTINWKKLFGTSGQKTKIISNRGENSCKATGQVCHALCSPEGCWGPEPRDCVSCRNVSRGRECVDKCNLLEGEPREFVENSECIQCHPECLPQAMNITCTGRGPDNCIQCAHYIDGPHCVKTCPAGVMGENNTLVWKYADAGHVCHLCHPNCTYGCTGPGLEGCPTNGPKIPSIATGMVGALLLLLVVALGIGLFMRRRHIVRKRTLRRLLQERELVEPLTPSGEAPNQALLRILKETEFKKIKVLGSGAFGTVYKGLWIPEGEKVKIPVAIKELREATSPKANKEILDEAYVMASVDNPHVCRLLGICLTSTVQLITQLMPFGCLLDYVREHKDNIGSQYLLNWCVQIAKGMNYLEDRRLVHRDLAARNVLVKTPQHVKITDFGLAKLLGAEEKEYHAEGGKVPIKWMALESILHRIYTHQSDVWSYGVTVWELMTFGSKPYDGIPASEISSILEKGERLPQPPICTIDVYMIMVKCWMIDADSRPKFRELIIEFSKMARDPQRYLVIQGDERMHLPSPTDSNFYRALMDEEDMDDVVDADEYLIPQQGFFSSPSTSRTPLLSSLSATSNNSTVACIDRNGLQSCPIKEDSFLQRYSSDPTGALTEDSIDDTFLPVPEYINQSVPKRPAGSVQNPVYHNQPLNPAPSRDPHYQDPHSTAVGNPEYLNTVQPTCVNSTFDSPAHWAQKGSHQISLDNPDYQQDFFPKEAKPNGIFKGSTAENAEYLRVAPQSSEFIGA
In experiment [18] the target is Follistatin-related protein 3 (Homo sapiens) (UniProt O95633). The experiment in a line: FSTL3 binders on small-molecule microarrays, primary screen, biochemical, small-molecule microarray, 635 nm fluorescence (AID 1105).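 Further: score merges emission near 667 nm and signal to noise per printed spot across three slides.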 Conditions: FSTL3 binding, higher = more signal.
Follistatin-related protein 3 (Homo sapiens), sequence (O95633 whole entry, looked up): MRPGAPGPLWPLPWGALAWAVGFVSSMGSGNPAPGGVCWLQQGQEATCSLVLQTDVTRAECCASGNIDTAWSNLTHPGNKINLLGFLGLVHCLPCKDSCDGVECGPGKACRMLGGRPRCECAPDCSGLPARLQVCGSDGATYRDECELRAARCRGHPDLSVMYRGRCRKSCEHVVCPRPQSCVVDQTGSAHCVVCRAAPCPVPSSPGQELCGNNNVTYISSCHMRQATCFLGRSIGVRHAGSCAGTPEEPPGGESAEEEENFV
The target of experiment [19] is Dickkopf-related protein 1 (Homo sapiens) (UniProt O94907). The experiment in a line: DKK1 binders on small-molecule microarrays, primary screen, biochemical, small-molecule microarray, 635 nm fluorescence scan (AID 1106).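 Further: score merges emission near 667 nm with signal to noise over three replicate slides.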 The following applies: DKK1 binding, higher = more signal.
Dickkopf-related protein 1 (Homo sapiens), sequence (O94907 whole entry, looked up): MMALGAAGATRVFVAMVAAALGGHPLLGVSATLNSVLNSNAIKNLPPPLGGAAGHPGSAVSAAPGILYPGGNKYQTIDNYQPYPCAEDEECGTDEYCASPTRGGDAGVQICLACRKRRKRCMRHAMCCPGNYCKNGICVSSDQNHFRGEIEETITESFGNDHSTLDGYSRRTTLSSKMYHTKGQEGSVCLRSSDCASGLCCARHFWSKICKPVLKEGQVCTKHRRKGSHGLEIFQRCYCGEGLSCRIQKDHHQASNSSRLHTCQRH
Experiment [20] deals with Inhibin beta A chain (activin A). Put plainly: INHBA (activin A) binders on microarrays, primary screen, biochemical, small-molecule microarray, 635 nm fluorescence scan (AID 1107).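 Further: mouse activin A protein probed at 4.33 µg/mL on printed slides; score merges bound-protein fluorescence near 667 nm with spot signal-to-noise.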 The following applies: small-molecule microarray binding, higher = more signal.

Activity calls are given as the source filed them.

Neurogenic locus notch homolog protein 3 (Homo sapiens), sequence (Q9UM47 whole entry, looked up): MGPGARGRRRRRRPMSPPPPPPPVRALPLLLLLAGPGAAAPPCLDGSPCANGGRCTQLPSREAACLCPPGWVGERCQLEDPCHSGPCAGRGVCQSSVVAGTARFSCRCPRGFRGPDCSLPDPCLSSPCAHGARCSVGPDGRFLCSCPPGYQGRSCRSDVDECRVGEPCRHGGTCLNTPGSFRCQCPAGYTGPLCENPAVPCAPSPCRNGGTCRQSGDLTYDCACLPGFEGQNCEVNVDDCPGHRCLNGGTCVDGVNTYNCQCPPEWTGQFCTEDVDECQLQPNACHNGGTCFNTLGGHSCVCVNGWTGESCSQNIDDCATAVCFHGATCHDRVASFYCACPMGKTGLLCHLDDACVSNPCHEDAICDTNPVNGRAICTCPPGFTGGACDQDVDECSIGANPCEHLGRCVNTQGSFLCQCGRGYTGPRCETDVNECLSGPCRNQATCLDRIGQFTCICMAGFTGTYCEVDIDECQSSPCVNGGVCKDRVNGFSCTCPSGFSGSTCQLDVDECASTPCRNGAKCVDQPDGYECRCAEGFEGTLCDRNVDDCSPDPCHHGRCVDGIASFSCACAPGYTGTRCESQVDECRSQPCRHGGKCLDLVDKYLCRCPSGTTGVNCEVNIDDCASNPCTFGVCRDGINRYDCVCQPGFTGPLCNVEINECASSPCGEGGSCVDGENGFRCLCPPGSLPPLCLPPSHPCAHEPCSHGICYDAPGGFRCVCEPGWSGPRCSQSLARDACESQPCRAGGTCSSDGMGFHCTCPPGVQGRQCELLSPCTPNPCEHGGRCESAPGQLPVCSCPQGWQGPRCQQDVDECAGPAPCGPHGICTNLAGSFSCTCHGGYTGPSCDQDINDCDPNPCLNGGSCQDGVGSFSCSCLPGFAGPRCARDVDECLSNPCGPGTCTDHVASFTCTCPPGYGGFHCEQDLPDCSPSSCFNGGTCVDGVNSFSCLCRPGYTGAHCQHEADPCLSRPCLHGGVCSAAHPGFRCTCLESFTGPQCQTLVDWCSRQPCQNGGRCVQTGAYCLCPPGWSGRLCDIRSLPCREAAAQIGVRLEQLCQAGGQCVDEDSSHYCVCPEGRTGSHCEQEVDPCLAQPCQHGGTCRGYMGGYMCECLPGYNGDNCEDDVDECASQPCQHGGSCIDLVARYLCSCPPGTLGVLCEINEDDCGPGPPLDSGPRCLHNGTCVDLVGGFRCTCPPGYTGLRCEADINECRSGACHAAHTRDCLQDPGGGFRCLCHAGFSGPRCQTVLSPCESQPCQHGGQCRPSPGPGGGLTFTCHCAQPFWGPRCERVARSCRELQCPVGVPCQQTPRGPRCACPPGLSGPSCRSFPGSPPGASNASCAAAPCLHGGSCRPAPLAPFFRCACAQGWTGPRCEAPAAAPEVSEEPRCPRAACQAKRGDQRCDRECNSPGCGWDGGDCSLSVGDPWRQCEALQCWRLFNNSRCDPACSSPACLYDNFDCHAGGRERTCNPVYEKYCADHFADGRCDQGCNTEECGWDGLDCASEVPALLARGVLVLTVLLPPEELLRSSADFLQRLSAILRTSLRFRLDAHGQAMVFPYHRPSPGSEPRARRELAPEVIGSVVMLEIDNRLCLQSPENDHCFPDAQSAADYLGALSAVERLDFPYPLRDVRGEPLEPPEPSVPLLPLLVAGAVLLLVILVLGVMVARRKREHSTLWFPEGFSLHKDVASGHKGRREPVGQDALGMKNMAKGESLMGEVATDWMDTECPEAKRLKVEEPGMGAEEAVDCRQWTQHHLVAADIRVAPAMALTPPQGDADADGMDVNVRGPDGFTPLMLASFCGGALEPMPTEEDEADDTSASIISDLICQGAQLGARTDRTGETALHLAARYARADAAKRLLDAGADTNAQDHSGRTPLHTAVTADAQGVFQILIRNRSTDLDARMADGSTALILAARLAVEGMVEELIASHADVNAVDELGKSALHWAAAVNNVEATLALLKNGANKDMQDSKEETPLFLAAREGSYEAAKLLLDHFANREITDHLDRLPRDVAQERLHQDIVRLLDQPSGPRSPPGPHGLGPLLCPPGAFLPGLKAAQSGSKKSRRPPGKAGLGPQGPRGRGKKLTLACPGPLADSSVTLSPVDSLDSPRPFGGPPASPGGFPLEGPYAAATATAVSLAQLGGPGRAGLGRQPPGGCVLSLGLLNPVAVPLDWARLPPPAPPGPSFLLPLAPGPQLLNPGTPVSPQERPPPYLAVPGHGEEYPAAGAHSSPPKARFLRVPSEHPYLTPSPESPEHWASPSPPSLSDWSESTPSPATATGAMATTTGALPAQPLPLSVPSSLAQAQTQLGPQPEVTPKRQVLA

Regarding `CCCCCCc1nc(-c2cc(C)c(OC)c(C)c2)cc2c1[Si](C(C)C)(C(C)C)O[C@H]2c1ccccc1`, the composite z-score was -0.118 in [1]; -0.685 in [5]; -0.107 in experiment [7]; -0.346 in experiment [8]; -0.496 in experiment [9]; -0.168 in [10]. Moreover, the composite z-score in experiment [11] was -0.717; in experiment [12], -0.268; in experiment [13] it was 0.122; in [15], -0.915; in experiment [16] it was -0.849; in [17] it was -0.394. Also, the composite z-score is -0.677 in experiment [18], -0.302 in experiment [19] and 0.621 in [20]. Further, the z-score in experiment [2] was 0.955 (inactive); in experiment [3], 0.659 (inactive); in experiment [4], -0.558 (inactive); in experiment [6], -0.54 (inactive); in [14], 0.399 (inactive).

For `CC(C)=C1C(=O)C(c2ccccc2)=C2CN3C(=O)N(CCc4ccccc4)C(=O)[C@]3(Cc3ccccc3)[C@H]21`, the composite z-score in experiment [1] is -0.632; in [5] it was 1.15; in experiment [7] it was 0.213; in experiment [8], -0.974; in experiment [9], -0.546; in experiment [10], -0.138. Also, the composite z-score in experiment [11] is -0.34; in experiment [12], 0.809; in experiment [13], 1.25; in experiment [15], -0.316; in experiment [16], -0.121; in experiment [17], -0.972. In addition, the composite z-score was -0.356 in experiment [18], -1.86 in experiment [19] and 0.64 in experiment [20]. The z-score in experiment [2] is 0.637 (inactive); in experiment [3] it was 0.927 (inactive); in experiment [4], 0.867 (inactive); in [6], -0.901 (inactive); in experiment [14] it was 0.514 (inactive).

`C[N+](C)(C)CCCCNC(=O)[C@H]1C[C@H]2C(=O)NCC(=O)N2[C@H]1c1cccc(OCCO)c1`: the composite z-score in experiment [1] was 1.54; in experiment [5], 0.57; in [7], -0.0463; in experiment [8] it was 1.91; in experiment [9], 1.05; in [10] it was 0.0717. Moreover, the composite z-score in experiment [11] is 1.59; in experiment [12] it was 0.0166; in [13] it was -0.335; in [15], 1.45; in experiment [16], 1.29; in experiment [17], 1.09. For the same compound, the values for the composite z-score in experiment [18], in [19] and in experiment [20] were 1.49, 1.84 and 0.747, respectively. The z-score in [2] was -0.138 (inactive); in experiment [3], 0.0073 (inactive); in [4], -1.66 (inactive); in experiment [6], -0.271 (inactive); in experiment [14], 0.589 (inactive).

In the case of `COCCOC(=O)N1C(=O)[C@@]2(c3cc(C#CCC(C(=O)OC)C(=O)OC)ccc31)[C@H](c1ccccc1OCCO)N1[C@H](c3ccccc3)[C@H](c3ccccc3)OC(=O)[C@H]1[C@@H]2C(=O)N1CCCCCCC1`, the composite z-score worked out at 1.51 in [1]; 3.29 in [5]; 1.53 in experiment [7]; 1.63 in experiment [8]; 1.11 in experiment [9]; 0.83 in experiment [10]. Moreover, the composite z-score in experiment [11] was 0.853; in experiment [12] it was 1.97; in [13], 1.42; in experiment [15], 0.834; in experiment [16], 1.29; in experiment [17], 0.852. Moreover, the figures for the composite z-score in experiment [18], in experiment [19] and in experiment [20] were 1.56, 1.4 and 1.61, respectively. In addition, the z-score in experiment [2] is 1.22 (inactive); in [3] it was 0.639 (inactive); in experiment [4], 3.35 (inactive); in [6], -0.366 (inactive); in experiment [14] it was -0.247 (inactive).

`COC(=O)[C@H]1[C@@H]2COc3ccccc3[C@H]2N[C@H]1C(=O)OC`: the composite z-score in [1] is 0.213; in [5] it was 0.584; in [7] it was 0.0111; in experiment [8], 0.208; in experiment [9], 0.422; in experiment [10], -0.152. For the same compound, the composite z-score in experiment [11] was 0.0829; in experiment [12], -0.0995; in [13], 0.0399; in experiment [15] it was 0.348; in experiment [16] it was 0.332; in experiment [17], 0.261. In addition, the composite z-score came out at 0.327 in experiment [18], 0.0008 in experiment [19] and 0.0992 in experiment [20]. The z-score in experiment [2] is -0.501 (inactive); in experiment [3], -8.98 (active); in experiment [4], 0.265 (inactive); in experiment [6], 0.694 (inactive); in [14] it was -0.685 (inactive).
